Source: PubChem BioAssay
LASV entry inh = Lassa virus entry inhibition; Lassa virus pseudotype entry inhibition, cell reporter; Potency, µM (titrated, usually from 37.9 µM), for inactives: at the highest dose activity change, negative = inhibition, usual class: inhibitors; 300,000 compounds, 1.2% hits; calls by dose curve; tested in HEK293 cells; also: potency is read from the fitted curve at half-maximal effect; % is scaled to controls: 0 for no effect and ±100 for the full control effect; nearly all actives have a fitted effect of over 50% in size
Pf growth 48h = inhibits P. falciparum growth in the first generation, 48 h. P. falciparum luciferase growth in erythrocytes, 48 h. Potency, µM (highest dose often 28.7 µM), inactives show at the highest dose activity change, negative = inhibition, actives largely listed as inhibitors. 310,000 compounds, 5.9% hits; also: potency is read from the fitted curve at half-maximal effect; % is scaled to controls: 0 for no effect and ±100 for the full control effect
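Growth was read as firefly luciferase luminescence after a 48 h, 37 C, 5% CO2 exposure of compounds to reporter-bearing P. falciparum cultures (0.1% parasitemia, 2% hematocrit final) in Albumax-supplemented RPMI 1640.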
CHX counter = counter-screen hit for Shiga toxin inhibitors, cycloheximide. max response, %. 300,000 compounds, 12% hits. cell reporter, cycloheximide protein synthesis inhibition counterscreen; in the data active = max response mostly above about 13%, no sharp cut-off; inactive = mostly below about 14%; also: read at 38.3 µM for the half of the compounds with a filed dose; 0% is about no effect
MARV entry inh = blocks Marburg virus binding to or entry into cells; 300,000 compounds, 1.8% hits; Marburg virus pseudotyped entry inhibition, cell reporter; Potency, µM (series often up to 37.8 µM), without a hit: top-dose activity change, negative = inhibition, hits mostly inhibitors; calls by dose curve; tested in HEK293 cells; also: potency is read from the fitted curve at half-maximal effect; % is scaled to controls: 0 for no effect and ±100 for the full control effect
Pf growth 96h = P. falciparum growth inhibition at 96 hour, primary screen for plastid delayed-death inhibitors; 320,000 compounds, 6.9% hits; P. falciparum luciferase reporter growth, 96 h; Potency, µM (highest dose often 28.7 µM), for inactives: at the top dose activity change, negative = inhibition, most hits filed as inhibitors; also: potency is read from the fitted curve at half-maximal effect; % is scaled to controls: 0 for no effect and ±100 for the full control effect
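Erythrocytes infected with luciferase-expressing P. falciparum were dispensed at 2% hematocrit and 0.05% parasitemia (final), then incubated with compounds 96 hours at 37 C in 5% CO2. Luminescence after detection reagent addition reported growth.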
Shiga inhibitor = blocks Shiga toxin action in Vero cells. AID 2315. 290,000 compounds, 9.2% hits. Vero cells, Shiga toxin protein synthesis inhibition reporter. inhibition, % at 38.7 µM; in the data active = inhibition mostly above about 28%, no sharp cut-off; inactive = mostly below about 43%; also: 0% is about no effect
Starred values were filed as active, the others as inactive; ? = inconclusive; / = no result shown; + = active, no number; [ ] = another dose, or the depositor's remark. Compounds with a hit are over-represented: about 19% of the library has one in this group of screens. Unless noted, calls follow the shape of the dose curve; as a rule, active = well fitted inhibition curve with a large enough effect; inconclusive = small, poorly fitted or top-dose-only effect, or another doubt; inactive = no such curve, though single readings can be large or run the other way.

SMILES | LASV entry inh | Pf growth 48h | CHX counter | MARV entry inh | Pf growth 96h | Shiga inhibitor
Cc1cccc(C)c1OCc1cc(C(=O)N2CCC[C@H]2C(N)=O)no1 | 4% | 2% | 14 | 17% | 0% | 25
c1ccc(CN2CCN(c3ncnc4c3[nH]c3ccccc34)CC2)cc1 | ? | 0.93µM* | 5 | ? | 0% | -10
CN1CCc2c(sc(/N=C/c3cc(Cl)ccc3O)c2C#N)C1 | ? | -11% | 52* | ? | -12% | 101*
O=C(Cn1cc(C(=O)c2ccccc2)c2ccccc21)NCc1ccco1 | 1% | 39% | 78* | -14%[46.1 µM] | 15% | 74
CCNC(=O)C(=O)Nc1cc2c3c(c1)CCN3C(=O)CC2 | / | 41% | -10 | / | -4% | -7
Cc1ccc(NC(=O)CN(C)C(=O)Nc2ccc(C)cc2)cc1 | -10% | 34% | 22* | ? | 45% | 69*
COc1ccc(-n2c(SCc3nc(-c4ccc(C)cc4)no3)nnc2-c2ccncc2)cc1 | -13%[46.1 µM] | / | / | ? | / | /
C=CCCC(=O)Nc1nc(C)c(-c2csc(Nc3cccc(OC)c3)n2)s1 | / | 2.6µM* | -2 | / | 12µM* | 20
Cc1ccccc1C(=O)Nc1c(C)nc2ccccn2c1=O | 27%[46.1 µM] | / | / | / | / | /
C/C(=N/NC(=O)c1cc(C)[nH]n1)c1ccco1 | ? | 54% | 27* | ? | 343% | 42*
CC(=O)Nc1cccc(NC(=O)COc2ccccc2C)c1 | 18%[46.1 µM] | 39% | 20* | -3%[46.1 µM] | ? | 33*
Cc1ccsc1/C=C1/SC(=O)N(CC(=O)N2CCCC2)C1=O | ? | 122% | 11 | 14%[46.1 µM] | 37% | 13
COc1cc(C(=O)COC(=O)c2ccco2)cc(OC)c1OC | 2% | / | / | 3% | / | /
COc1nccnc1NS(=O)(=O)c1ccc(N/C=C2\CCCCC2=O)cc1 | 6%[46.1 µM] | 6% | -1 | 2%[46.1 µM] | ? | -3
O=c1c2ccccc2nc(COc2ccccc2)n1/N=C/c1cc([N+](=O)[O-])ccc1O | ? | 2.6µM* | 7 | ? | ? | 12
COc1ccc(S(=O)(=O)N(C)CC(=O)NC2CCCCC2)cc1Cl | 4% | / | -4 | -13% | -18% | 3
CSc1ncc(CN2CCCCC2C(=O)Nc2ccc(Oc3ccccc3)nc2)cn1 (stereo not drawn) | -5% | ? | 11 | 5.6µM* | -13% | 8
COc1ccccc1NS(=O)(=O)c1cccc(C(=O)N/N=C(\C)c2ccc(-n3ccnc3)cc2)c1 | ? | / | -3 | ? | 13µM* | -25
CN(c1cccc(NC(=O)COc2ccccc2)c1)S(C)(=O)=O | 14% | 127% | 43* | 11% | 15% | 75*
COc1ccc(CN(Cc2cc3cc4c(cc3[nH]c2=O)OCO4)C(=O)NC2CCCCC2)cc1 | -21% | 4.7µM* | -1 | ? | 17% | -3
O=C(N/N=C/c1c(O)n(Cc2ccc(F)cc2)c(=O)[nH]c1=O)c1ccccc1 | 5% | 25% | 29* | ? | ? | 89*
COc1ccc([C@@H]2[C@@H]3C(=O)N(C(C)(C)C)C(=O)[C@@H]3[C@]3(Cc4ccc(Cl)cc4)C(=O)N(c4cccc(F)c4)C(=O)N23)cc1 | / | 5.9µM* | / | / | 9.3µM* | /
CN1CCN(c2ccc(NC(=O)c3ccco3)cc2Cl)CC1 | / | 10% | 47* | / | -6% | 55
CC(NC(=O)COC(=O)CNS(=O)(=O)/C=C/c1ccccc1)c1ccccc1 (stereo not drawn) | / | -13% | / | / | 8% | /
O=C(CCNS(=O)(=O)c1ccc(Br)cc1)NCCc1ccccc1 | / | 23% | -2 | / | 62% | -14
SMILES | LASV entry inh | Pf growth 48h | CHX counter | MARV entry inh | Pf growth 96h | Shiga inhibitor
CC1=NN(c2cccc(C(=O)O)c2)C(=O)/C1=C\C=C/c1ccccc1 | ? | ? | 80* | ? | -11% | +
O=S(=O)(c1ccc(F)cc1)n1ccc2cccnc21 | 16% | 56% | 15 | -16% | 51% | 20
O=C(CCN1C(=O)COc2ccccc21)N1CCN(c2ccccc2)CC1 | 4% | -4% | -4 | -25% | -27% | -4
Cc1ccc(NC(=O)/C(CN(C)C)=N\O)cc1 | 22% | 121% | 27* | 13% | 6% | 62*
CCSc1nc2c(cnn2-c2ccccc2)c(=O)n1N | 2% | 285% | 46* | ? | 106% | 50*
O=C(c1ccccc1)N1N=C(c2ccccc2)CC1(O)C(F)(F)F (stereo not drawn) | / | 1% | -2 | / | ? | -6
COc1ccc(C(=O)NNC(=S)NC(=O)C(C)(C)C)cc1 | ? | ? | 21 | ? | 8% | 20
O=C(CCn1c(=O)sc2ccccc21)NCc1ccc2c(c1)OCO2 | 25% | 106% | 12* | 10% | 8% | 6
Cc1ccc(C2CC(c3ccccc3)n3ncnc3N2)cc1 (stereo not drawn) | / | -2% | -4 | -3% | 13µM* | -6
O=C(CCC(=O)NC1CCCCCCC1)Nc1nnc(C(F)(F)F)s1 | 0% | -3% | -2 | -17% | / | -11
CC1CCN(C(=O)C2CCN(S(=O)(=O)c3cccs3)CC2)CC1 | -1% | 28% | 17* | ? | -26% | 41
O=[N+]([O-])c1ccc(S(=O)(=O)NCC2CC3CCC2C3)cc1 (stereo not drawn) | / | -20% | -3 | / | -10% | 6
CC(C(=O)N1CCN(c2ccccc2)CC1)c1ccc([N+](=O)[O-])cc1 (stereo not drawn) | / | -6% | -2 | / | 13µM* | -3
Cc1ccccc1-c1noc(N)c1C#N | 6% | ? | 3 | 5% | ? | -2
CCS(=O)(=O)N1CCN(c2ccccc2F)CC1 | -7% | 13% | -1 | -17% | 24% | -17
O=C(Nc1ccc(Cl)c(Cl)c1)Nc1ccc([N+](=O)[O-])cn1 | / | 9.3µM* | 10 | / | ? | 10
Cc1cc(SCC(=O)OCC(=O)NC(C)c2ccccc2)c(C)cc1Br (stereo not drawn) | 3% | 16% | 9 | 0% | 50% | -4
CN(C)c1nc2c(c(N)nn2-c2ccc(Cl)cc2)c(=O)o1 | -2% | 5% | 1 | -3% | 58% | -12
CN1CC[C@H](CN2c3ccccc3Sc3ccccc32)C1 | / | 3.8µM* | / | / | 4.8µM* | /
COc1cc(-c2nnc(SCC(=O)Oc3ccccc3)o2)cc(OC)c1OC | 10%[46.1 µM] | / | / | -14%[46.1 µM] | / | /
CCCSc1nnc2nc(C)cc(C)n12 | / | / | -2 | / | ? | -10
COc1ccc(NC(=O)c2cnc(SC)n2-c2ccc(F)cc2)c(OC)c1 | ? | -6% | -2 | 13µM* | -15% | -1
O=S(=O)(O)c1nc2ccccc2n1CCOc1ccccc1 | 0% | 0% | -2 | 14% | -14% | 14
CCCCCOC(=O)c1ccc(NC(=O)c2cccc(NC(=O)c3ccccc3C(=O)O)c2)cc1 | / | 21% | 2 | / | ? | 17
CC(C)CC(=O)Nc1ccc(N2CCN(C(=O)c3cccs3)CC2)cc1 | -12% | ? | 5 | -1%[46.1 µM] | ? | -20
FC(F)(F)c1nnc2ccc(N3CCCCCC3)nn12 | -9% | ? | -5 | 44% | 14% | -2
